Results filed as inconclusive are left out. Where a structure was tested more than once in an assay, its records may differ in their call. Active and inactive are the calls of the source. Rule for the calls, unless noted: active = hit-call score of the fitted dose curve at least 0.9, where 1 is the maximum; inactive = score below 0.9.
Key:
[1] = read-out: Thrombomodulin, THBD (gene 7056); experiment: BSK_LPS_Thrombomodulin: BioMAP Diversity Plus: LPS Assay for Thrombomodulin Biomarker Activity (AID 2284296); conditions: outcome: primary human HUVEC with PBMC unless noted
How it was run: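 Human umbilical vein endothelial cells co-cultured with PBMC and stimulated with LPS; cell-surface thrombomodulin measured by ELISA 24 hours after compound. Gain or loss versus DMSO; cytotoxicity checked by SRB staining in parallel cultures.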

CD69, CD69 (gene 969) = experiment: BSK_LPS_CD69: BioMAP Diversity Plus: LPS Assay for CD69 Biomarker Activity (AID 2284303); conditions: primary human HUVEC with PBMC
How it was run: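 Human umbilical vein endothelial cells co-cultured with PBMC under LPS stimulation, chemical exposure 24 h; cell-surface CD69 measured by ELISA and fitted in the positive direction versus DMSO.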

[2] = IUF_NPC2c_oligodendrocyte_migration_120hr: Leibniz Research Institute for Environmental Medicine (IUF) 120-hour Neural Progenitor Cell Migration Assay for Oligodendrocyte Migration (NPC2c) (AID 2284297);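 note: O4-positive oligodendrocyte migration distance divided by radial glia migration distance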
How it was run: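 Primary hNPC spheres migrating on extracellular matrix, exposed five days to a 7-point dilution series with solvent control. Oligodendrocyte migration was scored by high-content imaging of O4 immunostaining and expressed relative to radial glia distance.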

[3] = IUF_NPC2a_radial_glia_migration_120hr: Leibniz Research Institute for Environmental Medicine (IUF) 120-hour Neural Progenitor Cell Migration Assay for Radial Glia Migration (NPC2a) (AID 2284298)
How it was run: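 In this multiplexed test, fetal hNPC spheres migrate radially on poly-D-lysine/laminin in N2 medium (37C, 5% CO2, pH 7.2-7.6) under continuous compound exposure over five days. Migration is scored at 120 h from automated Hoechst nuclear imaging.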

[4] = IUF_NPC2a_radial_glia_migration_72hr: Leibniz Research Institute for Environmental Medicine (IUF) 72-hour Neural Progenitor Cell Migration Assay for Radial Glia Migration (NPC2a) (AID 2284299)
How it was run: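 Primary hNPC spheres, fetal brain GW 16-19, on PDL/laminin; DMEM/F12 3:1 + 1% N2. Compound dosed day 0, 7 conc. + SC, half-medium refresh day 3. 72 h brightfield, migration distance core-to-front (um), 4 directions averaged.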

[5] = IUF_NPC2b_neuronal_migration_120hr: Leibniz Research Institute for Environmental Medicine (IUF) 120-hour Neural Progenitor Cell Migration Assay for Neuron Migration (NPC2b) (AID 2284300)
How it was run: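 Neurons identified by TUBB3 immunostaining and Hoechst nuclei; migration distance measured automatically on fixed wells at 120 h, normalized to glia migration. Exposure spanned five days of differentiation in N2 medium, seven test concentrations.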

[6] = IUF_NPC3_neuronal_differentiation_120hr: Leibniz Research Institute for Environmental Medicine (IUF) 120-hour Neuronal Differentiation Assay (NPC3) (AID 2284301)
How it was run: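 Primary human fetal neural progenitor spheres (GW 16-19, 0.3 mm) plated on poly-D-lysine/laminin in N2 medium, exposed from day 0 for 120 h with half-medium refresh at day 3. TUBB3+ cells as percent of Hoechst nuclei in migration area; DMSO baseline.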

[7] = IUF_NPC4_neurite_length_120hr: Leibniz Research Institute for Environmental Medicine (IUF) 120-hour Neuronal Morphology Assay for Neurite Length (NPC4) (AID 2284302)
How it was run: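 Human fetal cortex (GW 16-19) neural progenitor spheres, 0.3 mm, were plated on poly-D-lysine/laminin in N2 differentiation medium and exposed from day 0 for 120 h, half-feeding at day 3. Mean TUBB3+ neurite length (µm) came from skeletonized images, relative to DMSO.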

[8] = IUF_NPC5_oligodendrocyte_differentiation_120hr: Leibniz Research Institute for Environmental Medicine (IUF) 120-hour Oligodendrocyte Differentiation Assay (NPC5) (AID 2284304; active = hit-call score of the fitted dose curve at least 0.9, where 1 is the maximum;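 note: primary human fetal neural progenitor spheres plated to migrate and differentiate; share of O4-positive cells among Hoechst nuclei found by CNN image analysis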)
How it was run: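 Human primary NPC neurospheres migrating and differentiating on laminin for 120 h under continuous compound exposure (serial dilution, solvent control). Endpoint: percent O4+ oligodendrocytes among Hoechst nuclei, detected by CNN image analysis, with DMSO as negative control.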

[9] = IUF_NPC4_neurite_area_120hr: Leibniz Research Institute for Environmental Medicine (IUF) 120-hour Neuronal Morphology Assay for Neurite Area (NPC4) (AID 2284305; active = hit-call score of the fitted dose curve at least 0.9, where 1 is the maximum)
How it was run: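 Human fetal cortex-derived neural progenitor spheres (0.3 mm, GW 16-19) plated on poly-D-lysine/laminin in N2 differentiation medium and exposed from day 0 for 120 h across 7 concentrations plus solvent control. Neurite area is mean pixel area per TUBB3-positive neuron via skeletonization, analysed relative to DMSO.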

[10] = IUF_NPC2-5_cytotoxicity_72hr: Cytotoxicity Assessment at 72 hours in the Leibniz Research Institute for Environmental Medicine (IUF) Neural Progenitor Cell Migration and Differentiation Assay for Cytotoxicity (NPC2-5) (AID 2284306; active = hit-call score of the fitted dose curve at least 0.9, where 1 is the maximum;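 note: LDH release into supernatant measured by resorufin fluorescence marking membrane damage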)
How it was run: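 Human fetal (GW 16-19) neural progenitor spheres, 0.3 mm, plated on poly-D-lysine/laminin in N2 differentiation medium and exposed from day 0 to 7 concentrations plus solvent control (DMSO ≤0.1%). LDH-dependent resazurin-to-resorufin fluorescence in supernatant at 72 h.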

[11] = IUF_NPC2-5_cytotoxicity_120hr: Cytotoxicity Assessment at 120 hours in the Leibniz Research Institute for Environmental Medicine (IUF) Neural Progenitor Cell Migration and Differentiation Assay (NPC2-5) (AID 2284307; active = hit-call score of the fitted dose curve at least 0.9, where 1 is the maximum;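 for AC50: LDH released into supernatant as membrane damage marker via resorufin fluorescence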)
How it was run: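 Fluorescence (RFU) from LDH-driven resazurin reduction in medium supernatants measured loss of membrane integrity after 120 h of compound exposure of differentiating primary human neural progenitor spheres on an extracellular matrix.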

[12] = IUF_NPC2-5_cell_number_120hr: Cell Number Assessment at 120 hours in the Leibniz Research Institute for Environmental Medicine (IUF) Neural Progenitor Cell Migration and Differentiation Assay (NPC2-5) (AID 2284308);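 note: count of Hoechst-stained nuclei in migration zone around plated human neural progenitor spheres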
How it was run: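 Cell number is taken as all Hoechst-positive nuclei detected in the area into which cells migrate out of the sphere, scored at 120 h and referenced to DMSO solvent control, which was kept at no more than 0.1%.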

[13] = read-out: E-selectin (Homo sapiens) (UniProt P16581); experiment: BSK_IMphg_ESelectin: BioMAP Diversity Plus: IMphg Assay for Eselectin Biomarker Activity (AID 2284291); conditions: primary human endothelial cells with macrophages
How it was run: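 Human venular endothelial cell–macrophage co-culture, E-selectin measured by ELISA 24 h after chemical dosing. Signal fitted in the positive direction against DMSO as negative control and baseline.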

[14] = BSK_IMphg_SRB: Viability Assessment in the BioMAP Diversity Plus: IMphg Assay (AID 2284292); conditions: primary human endothelial cells with macrophages;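 note: measured one day after compound addition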
How it was run: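 Human venular endothelial cells with macrophages, 24 h after chemical dosing; total protein by 0.1% SRB staining after 10% TCA fixation, read at 560 nm. Positive-direction fitting versus DMSO baseline.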

[15] = read-out: Macrophage colony-stimulating factor (MCSF), CSF1 (gene 1435); experiment: BSK_IMphg_MCSF: BioMAP Diversity Plus: IMphg Assay for Macrophage colony-stimulating factor (MCSF) Biomarker Activity (AID 2284293); conditions: primary human endothelial cells with macrophages
How it was run: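 Co-culture of human venular endothelial cells and macrophages, 24 hours of chemical exposure. M-CSF quantified by ELISA, with parallel SRB total-protein staining for cytotoxicity; activity fitted relative to DMSO.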

[16] = read-out: Interleukin-10 (IL10), IL10 (gene 3586); experiment: BSK_IMphg_IL10: BioMAP Diversity Plus: IMphg Assay for Interleukin-10 (IL10) Biomarker Activity (AID 2284294); conditions: primary human endothelial cells with macrophages
How it was run: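 Human venular endothelial cells cocultured with macrophages, dosed 24 h; IL-10 measured by ELISA, activity relative to DMSO. Cytotoxicity assessed in parallel cultures by sulforhodamine B total-protein staining.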

[17] = BSK_IMphg_SRB.Mphg: Macrophage Viability Assessment in the BioMAP Diversity Plus: IMphg Assay (AID 2284295); conditions: primary human endothelial cells with macrophages
How it was run: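 Venular endothelial cells co-cultured with macrophages, read 24 h after dosing. Total protein measured by 0.1% SRB staining after 10% TCA fixation, absorbance at 560 nm. Fitted in positive direction against DMSO baseline.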

[18] = VALA_TUBHUV_Agonist_CellCount: Viability Assessment in the VALA Sciences human Umbilical Vein Endothelial Tubule Formation (TUBHUV) Agonism Assay (AID 2284309; active = hit-call score of the fitted dose curve at least 0.9, where 1 is the maximum)
How it was run: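 HUVEC co-cultured 1:3 with HDF for 3 days in 10 ng/ml VEGF, then compounds added in VEGF medium for a further 3 days (72 h). Nuclear-stain/CD31 imaging cell count. Positive-direction fit versus 0.1% DMSO vehicle.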

[19] = VALA_TUBIPS_Agonist_TubuleLength: VALA Sciences human iPS-derived Endothelial Tubule Formation (TUBIPS) Agonism Assay (AID 2284311; active = hit-call score of the fitted dose curve at least 0.9, where 1 is the maximum)
How it was run: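 Human iPS-derived endothelial cells were exposed to compound for 72 h. Tubule formation was imaged by high-content fluorescence and scored as gain of signal relative to DMSO vehicle (agonist mode).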

Chain of E-selectin (Homo sapiens) (P16581 whole entry, looked up): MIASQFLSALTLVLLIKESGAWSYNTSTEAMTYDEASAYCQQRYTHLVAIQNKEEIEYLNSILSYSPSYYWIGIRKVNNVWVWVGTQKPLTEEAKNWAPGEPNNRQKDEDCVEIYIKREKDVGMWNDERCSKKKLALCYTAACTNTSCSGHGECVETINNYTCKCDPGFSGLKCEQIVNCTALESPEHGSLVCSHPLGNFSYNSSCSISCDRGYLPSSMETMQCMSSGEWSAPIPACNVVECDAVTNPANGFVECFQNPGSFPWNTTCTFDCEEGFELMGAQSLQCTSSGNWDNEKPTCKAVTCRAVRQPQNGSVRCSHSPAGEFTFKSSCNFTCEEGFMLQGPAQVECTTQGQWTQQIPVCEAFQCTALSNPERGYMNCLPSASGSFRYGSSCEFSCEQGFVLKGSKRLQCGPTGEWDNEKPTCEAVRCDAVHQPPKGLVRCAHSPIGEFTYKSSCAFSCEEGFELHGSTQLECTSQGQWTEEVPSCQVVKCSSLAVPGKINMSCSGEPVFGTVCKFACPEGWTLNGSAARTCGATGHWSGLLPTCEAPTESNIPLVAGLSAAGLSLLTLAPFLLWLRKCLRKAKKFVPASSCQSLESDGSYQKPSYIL

CC(=O)OC(c1ccccc1)C(Cl)(Cl)Cl (stereo not given)
outcome [1]: inactive
outcome (CD69, CD69 (gene 969)): inactive

CCOP(=S)(OCC)Oc1nc(Cl)c(Cl)cc1Cl
outcome [2]: inactive
outcome [3]: inactive
outcome [4]: inactive
outcome [5]: inactive
outcome [6]: inactive
outcome [7]: inactive
outcome [8]: inactive
outcome [9]: inactive
outcome [10]: inactive
outcome [11]: inactive
outcome [12]: inactive

O=C(O)C(F)(F)C(F)(F)C(F)(F)C(F)(F)C(F)(F)C(F)(F)F
outcome [13]: inactive
outcome [14]: inactive
outcome [15]: inactive
outcome [16]: inactive
outcome [17]: inactive
outcome [1]: inactive
outcome (CD69, CD69 (gene 969)): inactive

O=C(O)CCC(F)(C(F)(F)F)C(F)(F)F
outcome [13]: inactive
outcome [14]: inactive
outcome [15]: inactive
outcome [16]: inactive
outcome [17]: inactive
outcome [1]: inactive
outcome (CD69, CD69 (gene 969)): inactive

O=C(O)C(F)(F)C(F)(F)C(F)(F)C(F)(F)C(F)(F)C(F)(F)C(F)(F)C(F)(F)C(F)(F)C(F)(F)F
outcome [13]: inactive
outcome [14]: inactive
outcome [15]: inactive
outcome [16]: inactive
outcome [17]: inactive
outcome [1]: inactive
AC50 (CD69, CD69 (gene 969)): 3330 nM (active)
outcome (CD69, CD69 (gene 969)): inactive

COP(=O)(OC)O/C(=C\Cl)c1cc(Cl)c(Cl)cc1Cl
AC50 [2]: 603 nM (active)
AC50 [3]: 638 nM (active)
AC50 [4]: 1030 nM (active)
AC50 [5]: 785 nM (active)
AC50 [6]: 988 nM (active)
AC50 [7]: 466 nM (active)
AC50 [9]: 675 nM (active)
outcome [10]: inactive
AC50 [11]: 5390 nM (active)
AC50 [12]: 356 nM (active)

CC(C)(C)c1cc(O)ccc1O
AC50 [18]: 11000 nM (active)
outcome [19]: inactive

COC(=O)Cc1ccccc1
AC50 [1]: 2180 nM (active)
outcome [1]: inactive [setting not given]
outcome (CD69, CD69 (gene 969)): inactive
